# Values quoted from earlier work as cited in PubChem BioAssay AID977611.
# The campaign covered roughly 3,900 compounds. About 3,900 (100%) were called active. No cut-off is given here; in the data, nearly all actives have Kd up to about 4200 µM. So high a share suggests a set chosen from earlier hits. The list shows a part of the results. *1 amine or outer side, *2 acyl side, *3 side chain or, on linkers, in order; H or OH if unused. Where a SMILES comes first, the peptide text is derived from it. Bridges are numbered along the chain shown (N, C = ends). Side-chain parts run from the residue outwards. [ ]: non-standard residue; d: D form. X1 = CC(C)C[C@@H](C(=O)[*:2])N(C[C@H](Cc1ccccc1)N[*:3])[*:1]; Orn(CH(NH2)2) = NC(N)NCCC[C@H](N)C(=O)O; S5 = C=CCCC[C@](C)(N)C(=O)O
# Experiment: PubChem AID 977611
# Conditions: PDB protein-ligand complexes, literature Kd
molecule,measurement,setting,value
Nc1nc2[nH]nc(CCC(=O)O)c(=O)c2c(=O)[nH]1,Kd,"protein: Dihydropteroate Synthase, PDB entry 4db7",273 nM (active)
C[C@@H](C(=O)O)c1n[nH]c2nc(N)[nH]c(=O)c2c1=O,Kd,"protein: Dihydropteroate Synthase, PDB entry 4daf",76 nM (active)
COc1ccccc1[C@@H](Br)[C@H](NC(=O)c1ccc([N+](=O)[O-])cc1)C(=O)N1CCCCC1,Kd,"protein: Capsid protein, PDB entry 4g93",300000 nM (active)
Nc1ncnc2c1ncn2[C@@H]1O[C@H](COP(O)O)[C@@H](O)[C@H]1O,Kd,PDB entry 4qsk,8000 nM (active)
C[C@@H](Oc1ccc(Oc2ncc(C(F)(F)F)cc2Cl)cc1)C(=O)O,Kd,"protein: carboxyltransferase subunit of ACC (AccD6), PDB entry 4g2r",35800 nM (active)
OC(Cc1cccc(-c2cccc3c2oc2ccccc23)c1)([P+](O)(O)O)[P+](O)(O)O,Kd,"protein: Diterpene synthase Rv3378c, PDB entry 3wqm",560 nM (active)
CN1CCN(c2cccc(CN)c2)CC1,Kd,"protein: CATIONIC TRYPSIN, PDB entry 4abg",271000 nM (active)
"CC(C)C[C@@H]1NC(=O)[C@H](C)NC(=O)[C@@H]2CSSC[C@H](NC(=O)CN)C(=O)N[C@@H](CSSC[C@@H](C(=O)O)NC(=O)[C@H](Cc3ccc(O)cc3)NC(=O)[C@H](CCCCN)NC(=O)[C@@H]3CCCN3C(=O)[C@H](CC(N)=O)NC(=O)[C@H](CC(N)=O)NC1=O)C(=O)N[C@@H](CO)C(=O)N[C@@H](CC(C)C)C(=O)N1CCC[C@H]1C(=O)N1CCC[C@H]1C(=O)N2 (H-GCCSLPPCALNNPKYC-OH; disulfide 2-8, 3-16)",Kd,"protein: nicotinic acetylcholine receptor homolog AChBP(?7-nAChR), PDB entry 2br8",32.6 nM (active)
Cc1ccc(C(=O)Nc2ccc(S(O)(O)O)c3cc(S(O)(O)O)cc(S(O)(O)O)c23)cc1N,Kd,"protein: Nucleocapsid protein, PDB entry 4j4v",440 nM (active)
NCCc1c[nH]c2ccccc12,Kd,"protein: Biogenic amine-binding protein, PDB entry 4ge1",370 nM (active)
Cc1[nH]c2ccccc2c1CC(=O)N[C@@H](Cc1ccccc1)C(=O)N(C)c1ccccc1,Kd,"protein: CAPSID PROTEIN P24 CA Hexamer, PDB entry 4qnb",260 nM (active)
same,Kd,"protein: Capsid protein p24, PDB entry 4u0e",120 nM (active)
H-PVLFPGQPFGQPPA-OH,Kd,"protein: Capsid protein p24, PDB entry 4u0a",50000 nM (active)
CC(C)C[C@H](NC(=O)[C@@H](NC(=O)[C@@H]1CCCN1)C(C)C)C(=O)N[C@@H](Cc1ccccc1)C(=O)N1CCC[C@H]1C(=O)NCC(=O)N[C@@H](CCC(N)=O)C(=O)N1CCC[C@H]1C(=O)N[C@@H](Cc1ccccc1)C(=O)NCC(=O)N[C@@H](CCC(N)=O)C(=O)N1CCC[C@H]1C(=O)N1CCC[C@H]1C(=O)O (H-PVLFPGQPFGQPP-OH),Kd,"protein: CAPSID PROTEIN P24 CA Hexamer, PDB entry 4wym",99800 nM (active)
CC(C)C[C@H](NC[C@H](Cc1ccccc1)NC(=O)[C@H](CC(N)=O)NC(=O)CNC(=O)[C@@H]1CCCN1C(=O)[C@@H](N)CCCNC(N)N)C(=O)N[C@@H](CCC(N)=O)C(=O)N[C@@H](CO)C(=O)N[C@@H](CCCNC(N)N)C(=O)N1CCC[C@H]1C(N)=O (H-[X1]([Asn-Gly-Pro-Orn(CH(NH2)2)])QS[Orn(CH(NH2)2)]P-NH2),Kd,"protein: PR(HIV-1 protease) with the V82A mutation (PRV82A), PDB entry 2aof",28200 nM (active)
same,Kd,"protein: wild-type PR(HIV-1 protease), PDB entry 2aoi",96700 nM (active)
H-PVLFPGAPFGQPPA-OH,Kd,"protein: Capsid protein p24, PDB entry 4u0b",50000 nM (active)
COC(=O)C[C@@H]1N=C(c2ccc(Cl)cc2)c2c(sc(C)c2C)-n2c(C)nnc21,Kd,"protein: Bromodomain-containing protein 4, PDB entry 4f3i",36.1 nM (active)
NC1NC(=O)c2ncn([C@@H]3O[C@H](CO[P+](O)(O)O[C@H]4[C@@H](O)[C@H](n5cnc6c5NC(N)NC6=O)O[C@@H]4COP(O)O)[C@@H](OP(O)O)[C@H]3O)c2N1 (stereo not given in full),Kd,"protein: Simian 11 rotavirus (serotype 3 / strain SA11-Ramig), PDB entry 4g0a",25.3 nM (active)
C[C@H]1OC(c2cccc(O)c2O)=N[C@@H]1C(=O)N(CCCNC(=O)c1cccc(O)c1O)CCCNC(=O)c1cccc(O)c1O,Kd,"protein: Neutrophil gelatinase-associated lipocalin, PDB entry 4k19",4.4 nM (active)
H-TFKKTN-OH,Kd,"protein: Coatomer subunit beta', PDB entry 4j86",171000 nM (active)
H-ITFEDLLDYYGP-OH,Kd,"protein: HIV-1 Capsid Protein(L211S), PDB entry 3ds4",64500 nM (active)
same,Kd,"protein: HIV-1 Capsid Protein(N183A), PDB entry 3ds0",14900 nM (active)
same,Kd,"protein: HIV-1 Capsid Protein(Y169A), PDB entry 3ds3",6000 nM (active)
CC(C)C[C@H](NC(=O)[C@@H](NC(=O)[C@H](CCC(=O)O)NC(=O)[C@@H](N)Cc1ccc(O)cc1)[C@@H](C)O)C(=O)N[C@@H](CO[P+](O)(O)O)C(=O)N[C@@H](CC(=O)O)C(=O)N[C@@H](CO[P+](O)(O)O)C(=O)N[C@@H](CCC(=O)O)C(=O)O,Kd,"protein: Msx2-interacting protein, PDB entry 2rt5",190 nM (active)
H-EDMFAKLKDKFFNEINK-OH,Kd,PDB entry 2nm1,34 nM (active)
CC[C@H](C)[C@H](N)C(=O)N[C@H](C(=O)N[C@@H](Cc1ccccc1)C(=O)N[C@@H](CCC(=O)O)C(=O)N[C@@H](CC(=O)O)C(=O)N[C@@H](CC(C)C)C(=O)N[C@@H](CC(C)C)C(=O)N[C@@H](CC(=O)O)C(=O)N[C@@H](Cc1ccc(O)cc1)C(=O)N[C@@H](Cc1ccc(O)cc1)C(=O)NCC=O)[C@@H](C)O (H-ITFEDLLDYYG-aldehyde),Kd,"protein: HIV-1 Capsid Protein(E187A), PDB entry 3ds1",2000 nM (active)
H-ITYDKGIQTDQ-OH,Kd,"protein: Dynein light chain 1, cytoplasmic, PDB entry 4ht6",620 nM (active)
CC[C@H](C)[C@H](N)C(=O)N[C@H](C(=O)N[C@@H](Cc1ccccc1)C(=O)N[C@@]1(C)CCC/C=C\CCC[C@@](C)(C(=O)N[C@@H](Cc2ccc(O)cc2)C(=O)N[C@@H](Cc2ccc(O)cc2)C(=O)NCC(=O)N[C@@H](CCCCN)C(=O)N[C@@H](CCCCN)C(=O)N[C@@H](CCCCN)C(=O)O)NC(=O)[C@H](CC(C)C)NC(=O)[C@H](CC(C)C)NC(=O)[C@H](CC(=O)O)NC1=O)[C@@H](C)O (H-ITF[S5]DLL[S5]YYGKKK-OH; staple (Z) 4-8),Kd,"protein: Capsid protein p24(W184A, M185A), PDB entry 2l6e",1000 nM (active)
CC(C)C[C@H](NC(=O)[C@H](CCCCN)NC(=O)[C@H](CC(C)C)NC(=O)[C@@H](NC(=O)[C@H](CC(N)=O)NC(=O)[C@H](CCC(N)=O)NC(=O)[C@H](CCCCN)NC(=O)[C@@H](NC(=O)[C@H](Cc1ccc(O)cc1)NC(=O)[C@H](CCCCN)NC(=O)[C@@H]1CCCN1)C(C)C)[C@@H](C)O)C(=O)N[C@@H](C)C(=O)N[C@H](C(=O)O)[C@@H](C)O,Kd,"protein: SEC3 wt, PDB entry 1jwm",270000 nM (active)
